Screening data from PubChem.
Rows were chosen to be rich in hits. Some 3% of all compounds tested hit in one or more screens of this group.
HEK293 viab: reduces viability of HEK-293 SNCA reporter cells. HEK-293-SNCA-luc viability, GF-AFC fluorescence, 24 h. Potency, µM (titrated, usually from 57.1 µM), for inactives: at the top dose activity change, negative = cytotoxicity, most hits filed as cytotoxic. 150,000 compounds, 0.12% hits;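 note: potency is the fitted concentration of half-maximal effect; 0% = DMSO-treated cells and -100% = medium-only wells without cells; nearly all actives have a fitted effect of over 30% in size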
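Cytotoxicity counterscreen: after 24 h compound treatment of genome-edited SNCA-luciferase HEK-293 cells, live-cell protease substrate GF-AFC read by fluorescence after 30 min; activity scaled between DMSO (0%) and medium-only (-100%), curves Hill-fitted.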
KDM5B inhibitor: KDM5B demethylase inhibition. Q9UGL1. KDM5B demethylase, FDH-coupled NADH fluorescence (FDH is formaldehyde dehydrogenase). Potency, µM (top dose mostly 57.7 µM), most hits filed as inhibitors. 220,000 compounds, 2.6% hits; note: potency is the fitted concentration of half-maximal effect; 0% is about no effect; nearly all actives have a fitted effect of over 70% in size
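Coupled FDH/NAD⁺ fluorescence readout. KDM5BΔAP 200 nM final; compound titration, 10 min RT preincubation; substrate mix 12.5 µM H3K4me3, 25 µM 2-OG, 50 µM Fe(II), 100 µM ascorbate, 0.25 mM NAD⁺, 0.25 U/mL FDH; ΔRFU over 30 min.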
SNCA expr inhib: reduces expression of the alpha-synuclein gene. HEK-293 SNCA-luciferase knock-in, luminescence, 24 h. AID 1671194. Potency, µM (series often up to 57.2 µM), for the others: at the highest dose activity change, negative = inhibition, hits mostly inhibitors. 140,000 compounds, 0.17% hits;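 note: potency is the fitted concentration of half-maximal effect; plate controls were DMSO cells for no effect and cell-free wells for full effect; nearly all actives have a fitted effect of over 45% in size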
IP6K1 inh: blocks human inositol hexakisphosphate kinase 1 | AID 1645851 | activity change, % (series mostly up to about 58 µM) | 140,000 compounds, 0.81% hits | IP6K1 kinase, ADP-Glo luminescence, 2 h; active compounds read low | Q92551; in the data active = activity change below about -25%; note: % is set by controls: 0 for no effect and ±100 for the full control effect
Target sequence (Q92551 whole entry, looked up): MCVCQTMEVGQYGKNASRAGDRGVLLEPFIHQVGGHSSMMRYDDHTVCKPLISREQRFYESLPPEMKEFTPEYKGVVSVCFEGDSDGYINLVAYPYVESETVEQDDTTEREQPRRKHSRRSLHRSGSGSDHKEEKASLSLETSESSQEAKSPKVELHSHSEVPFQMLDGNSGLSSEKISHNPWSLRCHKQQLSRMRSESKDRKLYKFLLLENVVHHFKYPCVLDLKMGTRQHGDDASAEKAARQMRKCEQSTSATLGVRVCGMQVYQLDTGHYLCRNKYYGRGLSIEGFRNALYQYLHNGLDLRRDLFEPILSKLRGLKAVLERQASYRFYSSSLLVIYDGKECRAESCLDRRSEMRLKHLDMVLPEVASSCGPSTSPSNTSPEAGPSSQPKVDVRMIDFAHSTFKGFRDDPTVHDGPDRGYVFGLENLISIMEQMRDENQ
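ADP-Glo luminescence measures ADP made by human IP6K1 during a 2 h RT reaction with ATP/IP6 (mix at 1.3 mM/130 uM); top library doses 57.5 and 19.1 uM final.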
Starred values were filed as active, the others as inactive; [ ] = dose if it differs, or a comment. Unless noted, calls come from the whole dose curve; as a rule, active = well fitted curve in the direction sought with a large enough effect; inconclusive = small, poorly fitted or top-dose-only effect, or another doubt; inactive = no such curve, though single readings can be large; an effect the other way counts as inactive or inconclusive.

Results for CCOc1ccc(C2CC(=O)NC(NC(=O)c3ccc(C)cc3)=N2)cc1 (stereo unspecified) ?
HEK293 viab: 2%; KDM5B inhibitor: inactive; SNCA expr inhib: 0%; IP6K1 inh: 0

Results for CCNc1ncnc2sc3c(c12)CCN(C(=O)COC)C3 ?
HEK293 viab: 17%; KDM5B inhibitor: 35µM*; SNCA expr inhib: 2%; IP6K1 inh: -11

What do the screens show for `CCn1cc(C(=O)N2CCCC(C(=O)Nc3cccc(-c4cc5ccccc5[nH]4)c3)C2)cn1` (stereo unspecified)?
HEK293 viab: -10%; KDM5B inhibitor: 28µM*; SNCA expr inhib: -13%; IP6K1 inh: 28

What do the screens show for `O=C(c1ccc(-c2ncc3cnc(-c4ccccc4)cn23)cc1)N1CCS(=O)(=O)CC1`?
HEK293 viab: 0%[87.6 µM]; KDM5B inhibitor: 35µM*; SNCA expr inhib: 6%[87.6 µM]; IP6K1 inh: -11

How did N#Cc1cccc(C(=O)N2CCC(N3C(=O)[C@H]4CN(Cc5ccccc5)C[C@H]4C3=O)CC2)c1 do in these assays?
HEK293 viab: 5%; SNCA expr inhib: -34%; IP6K1 inh: 32

What do the screens show for `Cc1ccc(C(=O)N2CCN(c3nnc4cccc(C)n34)CC2)cc1F`?
HEK293 viab: -7%; KDM5B inhibitor: 28µM*; SNCA expr inhib: 28%; IP6K1 inh: 48

What do the screens show for `O=C(NC1CC1)C1CCCCN1Cc1ccc(-c2cccs2)cc1` (stereo unspecified)?
HEK293 viab: 8%[12.5 µM]; SNCA expr inhib: -9%; IP6K1 inh: 3

What do the screens show for `O=C(NCc1ccc(Cl)cc1)c1ccc2nnc(-c3cccnc3)n2c1`?
HEK293 viab: 7%; SNCA expr inhib: 2%; IP6K1 inh: 1

How did COc1ccc2cc(C(=O)N3CCN4CCS(=O)(=O)N(C5CC5)C(=O)C4C3)[nH]c2c1 (stereo unspecified) do in these assays?
HEK293 viab: 1%; KDM5B inhibitor: inactive; SNCA expr inhib: -4%; IP6K1 inh: 0

Results for COCCNC(=O)c1nc(-c2ccc(Cl)cc2)c2ccccn12 ?
HEK293 viab: -12%[87.6 µM]; KDM5B inhibitor: 35µM*; SNCA expr inhib: -1%[87.6 µM]; IP6K1 inh: 0

What do the screens show for `COc1cc(-c2onc(C)c2C(=O)NCCC(c2ccccc2)c2ccccc2)cc(OC)c1OC`?
HEK293 viab: 4%; KDM5B inhibitor: 28µM*; SNCA expr inhib: -3%; IP6K1 inh: -6

What do the screens show for `Cc1ccc(C)c(-c2cc3c(=O)n(CCNC(=O)c4ccccc4F)ccn3n2)c1`?
HEK293 viab: -9%; KDM5B inhibitor: inactive; SNCA expr inhib: inconclusive; IP6K1 inh: -7

What do the screens show for `Cc1cccc(-n2nnnc2S(C)(=O)=O)c1`?
HEK293 viab: 22µM*; KDM5B inhibitor: inconclusive; SNCA expr inhib: inconclusive; IP6K1 inh: 3

How did CC(C)NC(=O)N1CCN(c2nccc(Nc3ccccc3Cl)n2)CC1 do in these assays?
HEK293 viab: 13%; SNCA expr inhib: -3%; IP6K1 inh: 14

What do the screens show for `O=C(NC1CCCN(c2ccc3nnc(-c4ccccc4)n3n2)C1)c1cccnc1` (stereo unspecified)?
IP6K1 inh: -5

Results for Cc1ccc(-c2cccc(CN3CCCC(N[S+](C)(=O)[O-])C3)c2)cc1Cl (stereo unspecified) ?
HEK293 viab: -3%; SNCA expr inhib: inconclusive; IP6K1 inh: -3

Results for COc1ccc(F)cc1-c1ccc(CN2CCCCC2C(=O)N2CCCN(C(C)=O)CC2)cc1 (stereo unspecified) ?
IP6K1 inh: -3

How did CN(C)c1cccc(C(=O)NC2CCN(c3cc(-c4cccs4)[nH]n3)C2)c1 (stereo unspecified) do in these assays?
HEK293 viab: -3%; KDM5B inhibitor: inconclusive; SNCA expr inhib: 136%; IP6K1 inh: -2

How did COc1cccc(-c2cn3cc(C(=O)NCc4cccnc4)nc3s2)c1 do in these assays?
HEK293 viab: 4%; SNCA expr inhib: 142%; IP6K1 inh: -14

What do the screens show for `O=C(Cc1c[nH]c2ncc(-c3cn[nH]c3)cc12)NCc1cccnc1`?
HEK293 viab: 4%[87.6 µM]; KDM5B inhibitor: inconclusive; SNCA expr inhib: 7%[87.6 µM]; IP6K1 inh: -16

What do the screens show for `O=C(NC1CC1)c1cc(Br)cn2ccnc12`?
HEK293 viab: -4%[87.6 µM]; KDM5B inhibitor: 40µM*; SNCA expr inhib: 16%[87.6 µM]; IP6K1 inh: -2
